The sequences below were run on VDR:RXRa (NR concentration 270 nM, RXRa partner concentration 90 nM) (assay: PBM binding z-score (relative to random genomic background probes); higher = stronger binding; sequences stand for … in GC…GCGATTGACAGCGTAGAATGAAGG).
Experimental: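 Protein-binding microarray (Agilent 4x180K custom design, double-stranded 60-nt probes: 5' GC cap, 34-nt variable region, 24-nt constant primer region; full probe sequence given). Purified or IVT nuclear receptor:RXRα heterodimers (3:1 NR:RXRα, mostly 270:90 nM) or homodimers were incubated for 1 h in PBS with 2% milk and no ligand, then detected with Alexa488 antibodies. Fluorescence from o1-orientation probes (~5 replicates averaged) was converted to z-scores against 500 random hg19 background probes. Variable regions are seed direct-repeat (DR0–DR5) sites, all their single-nucleotide variants and half-site ablations.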

Sequence	PBM binding z-score
CAGCCTAGGCCAGGGCCAGTATAGGAGGAACGTT	-1
GATACAGGGTCAGCTAGAGGCCATAGTATGGAAA	4.05
GCTAGTTGGTCAGTAAAAGGTCATACACCGGTCG	3.69
CGAACTAAGTCAGAACAGGACAGTGAAGGATGAT	-0.25
GCTGCTAGGTCAGGTGGGTCAGCTAACGGGTACG	2.75
AGAATCAGGTTACCAAAGATCAGGGAAACGCTTG	-0.0357
GCTGCTAGGTCAGGTTGGTCAGCTCACGGGTACG	0.52
TCATATGGGTAAATGCTAGGTGAAAGTCCGATCT	0.528
TCGAGTAGGTTAGTAGGGGCATTCAGCCAACATA	3.1
TCTAGCAGGCCAGACGGTCACTCAAGAGGTACGG	-0.346
ACTAGCAGACCAAGTTTGGGTCACTCAAACAAAG	0.245
CAAACTAGGTCACGAAAGGTCAAAGGCGAATGAC	6.79
CCTCCTGGGCCATTCAGAGGTCATTGATCATATG	3.97
GCAGACAGGTGAAACGCAGGTAAATCAGGGTGGC	-0.374
CAGCCTATGTCAGGGCCAGTATAGGAGGAACGTT	-0.493
TAGGCTAGGTCATGGGCCAGTATACCACGCGAAC	1.98
TCTAGTTGGTCACAGGTCACACACTCGAAATGCG	2.95
ATCACTAGGTAAGACTCAGTTCAGTGAAGAACGC	0.53
CAAACTAGGGCAAGGTCAAAGTCGGTTTGTGCCA	4.44
GCTATTAGTTGAAAGGGCAGCCGAATGATTCTCG	0.0527

Sequence	PBM binding z-score
ATCTCTAGGTAACCGAGTTCAGTGAATGCCGAAC	5.27
CGTCAAAGTTCAACTAAGGTAACCTAAAGCACGC	4.68
TCGAGTAGTTTAGGGGCATTCAGAATGGCGTCGA	0.605
CAAACTAGGTCAAGAGGTCACAGTCCGCTTCCCG	5.92
CCGAGTGGGGCAAGGTTACCATAACGCACAGCCA	0.482
CCGACTGGGGCATGGTTACCATAACGCACAGCCA	-0.609
ACTAGTAGTTGAGACGAGGGCAACCGATAGGTTG	0.766
CCGACTGGGGCCTAAGGTTACCATAAGCCAGCCC	-0.158
GCTGCTACGTCAACTGATGGTCAGCTAAAGCTCG	-0.617
TAACCTAGGTCATTCAGGGGCCAGTATAGAAAGC	4.03
TTACCAAGGTGAGCTGCGGTCGTTGATCCAACTC	0.235
AGTCAAAGTTCACTAGGTAGCGTAAGATTCAGCT	3.56
GCATATAGGTAATACGAGGTGAAAGTCCGATTGT	0.598
CGTCAAAGTTCTACTAAGGTAACGTAAAGCACGC	0.34
ACTAGCAGGCCAAGTGTGGGTCACTCAAACAAAG	0.53
TCTAGTTGGTAACGGAGGTCACACACGACGGGTA	3.8
GGAACGAGGGCAAGTTGACAGCAGAGTTTGATGG	0.799
TCATATAGGTACACAGGTGAAAGTCCGTAAGTTA	1.32
TCTCGGAGGACACGAAGTTCAGAGCTTTCCAGAG	2.63
AGAACGAGGGCAAAGAGTTGATAGCACGGGTGGC	4.29

From the supplement of paper PMC6555819
